Experimental data as given in PubChem BioAssay AID1259318 (Sanford-Burnham Center for Chemical Genomics, 2017).
In all, about 370,000 compounds went through this assay and about 3,000 (0.81%) were called active.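 The calls were made as follows: active = activity above about 14% (limit read from the data; passing the limit was not always enough); inactive = the rest.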 This excerpt belongs to a sample that is enriched for actives.

molecular target: Nuclear receptor subfamily 1 group D member 1 (Homo sapiens) (UniProt P20393); assay: modulators of Rev-erb alpha DNA binding, primary screen, biochemical, FITC-DNA, fluorescence polarization, uHTS (AID 1259318); conditions: Rev-erbα–FITC-DNA binding, 90 min, at 10 µM, hits give high values;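 also: 0% = DMSO wells with 35 nM protein and 100% = DMSO wells with 750 nM protein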
Sequence (P20393 whole entry, looked up): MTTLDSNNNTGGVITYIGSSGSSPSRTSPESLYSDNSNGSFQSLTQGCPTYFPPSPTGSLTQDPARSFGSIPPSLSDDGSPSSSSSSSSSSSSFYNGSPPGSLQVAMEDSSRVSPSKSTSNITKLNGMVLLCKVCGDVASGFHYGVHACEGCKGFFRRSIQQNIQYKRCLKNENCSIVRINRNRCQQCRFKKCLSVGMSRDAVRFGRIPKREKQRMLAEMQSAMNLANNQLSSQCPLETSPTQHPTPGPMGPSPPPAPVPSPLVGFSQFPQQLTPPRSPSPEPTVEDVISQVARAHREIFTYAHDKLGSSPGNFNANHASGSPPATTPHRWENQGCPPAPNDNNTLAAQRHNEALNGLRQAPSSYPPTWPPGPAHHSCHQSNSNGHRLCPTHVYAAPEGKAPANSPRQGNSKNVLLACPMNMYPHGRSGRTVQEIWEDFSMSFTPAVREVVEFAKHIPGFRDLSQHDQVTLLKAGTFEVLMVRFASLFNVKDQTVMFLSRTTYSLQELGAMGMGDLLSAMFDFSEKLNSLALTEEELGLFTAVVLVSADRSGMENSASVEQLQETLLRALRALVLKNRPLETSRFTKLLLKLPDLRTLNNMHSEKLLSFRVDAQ

activity, active:
COc1nc(-c2ccc(Cl)cc2)ccc1-c1noc(-c2cccs2)n1 56.6%, CCC(C(=O)NC1CCCC1)N(C(=O)c1snc(C(N)=O)c1N)c1ccc2c(c1)OCCO2 (stereo not drawn) 34.2%, CC1(C)Cc2nc3sc4c(SCC(=O)NC(c5ccccc5)c5ccccc5)ncnc4c3cc2CO1 199%, COc1cc(OC)c(N2CC(C(=O)Nc3cc(Cl)ccc3N3CCOCC3)CC2=O)cc1Cl (stereo not drawn) 15.7%, CCOc1ccc(-c2nnc3ccc(SC)nn23)cc1 48.8%, C=CCNC(=O)CC12CC3CC(C1)CC(CC(=O)NCC=C)(C3)C2 27.5%, Cc1cc(C)c(/C=C2\C(=O)Nc3ccccc32)[nH]1 22.7%, COc1cc(OC)cc(-c2nc(=S)n3ccsc3n2)c1 14.2%, COc1cc2c(cc1NC(=O)CN1CCN(S(=O)(=O)c3ccc(F)cc3)CC1)oc1ccccc12 14.1%, CN1/C(=C\C=C2\N=C(c3ccc(F)cc3)OC2=O)C(C)(C)c2ccccc21 36.5%, O=C(COc1ncnc2c(Cl)cc(Cl)cc12)N1CCN(S(=O)(=O)c2ccccc2)CC1 25.2%, CCOc1ccc2nc(Cl)c(C3CC(c4ccccc4)=NN3C(=O)c3cccs3)cc2c1 (stereo not drawn) 36%, COc1ccc(C)cc1Nc1nc(C)nc2c1oc1ccccc12 53.9%

activity, inactive:
COC(=O)c1ccc(CN2CCCC(C(=O)Nc3cccc(-n4cnnn4)c3)C2)cc1 (stereo not drawn) 1.49%, CC(C)NC(=O)CCCn1c(=S)[nH]c2cc3c(cc2c1=O)OCO3 -1.56%, CCCc1nnc(NC(=O)CCC(=O)NC2CC2)s1 -1.12%, O=C(NC1CCC1)c1ccc(C#Cc2cccc(F)c2)c[n+]1[O-] 1.34%, Cc1nc(N2CCC(C)CC2)c2c(C)c(C(=O)Nc3cc(F)ccc3C)sc2n1 15.7%, Cc1cc(=O)oc2c(C(=O)c3ccccc3)c(OCC(N)=O)ccc12 1.4%, CC(C)C[C@@H]1Cc2[nH][nH]c(=O)c2[C@H](CCc2ccccc2)O1 -3.25%, CC[C@H](NC(=O)[C@H](Cc1ccccc1)NC(=O)[C@H]1O[C@@H](n2cnc3c(=O)[nH]c(N)nc32)[C@H](O)[C@@H]1O)c1ccccc1 1.57%, Cc1ccc(NC(=O)Nc2cc(C)nn2-c2ccccc2)cc1 -3.54%, COCCN1C2=C(COC(C)(C)C2)C(=S)NC1c1ccccc1 (stereo not drawn) 1.37%, COc1cccc(CNC(=O)[C@H]2CCCN2C(=O)[C@H]2CCCN2C(=O)C2CCCCC2)c1 4.65%, COC(=O)[C@]12C[C@H](CC(=O)NCc3ccccc3)C(=O)N(CCC3=CCCCC3)C1=C[C@H](C(C)C)O[C@@H]2C1CC1 -4.75%, COc1ccc(CCNC(=O)CSc2nc3c([nH]2)c(=O)n(C)c(=O)n3C)cc1 -0.29%, COc1ccc(-n2c(SCC(=O)Nc3ccc(C)c(Cl)c3)nc3ccccc3c2=O)cc1 -4.51%, CC(C)CCSc1ncnc2c1oc1nc3c(cc12)COC(C)(C)C3 0.04%, CC(=O)OCC(=O)[C@@]1(O)CCC2C3CCC4=CC(=O)C=C[C@]4(C)[C@@]3(F)[C@@H](O)C[C@@]21C (stereo partly drawn) -0.05%, CCC[C@H]1C(=O)CC[C@@]23CCCN2C(=O)CCC[C@@H]13 -1.54%, Cc1cc(NCc2cccnc2)no1 2.81%, Cc1cc(NC(=O)COc2ccccc2C#N)no1 5.64%, CCN1CCN(C(=O)Cn2nc(C)n3c(cc4c(OC)cccc43)c2=O)CC1 -9.03%, COc1ccc(-c2cc(-c3nnc(SCC(=O)Nc4cccc5ccccc45)n3N)[nH]n2)cc1 -0.24%, CCCC1O[C@@H]2CC3C4CCC5=CC(=O)C=CC5(C)C4[C@@H](O)CC3(C)[C@]2(C(=O)CO)O1 (stereo partly drawn) 3.39%, O=C(CN1C(=O)COc2ccccc21)Nc1ccc(F)cc1 -4.74%, COC(=O)Nc1nc2ccc(C(=O)C3CC3)cc2[nH]1 -10.6%, CCCc1nnc(NC(=O)CCC(=O)N2CCN(S(=O)(=O)c3ccc(OC)cc3)CC2)s1 -2.83%, C[C@@H]1CN([C@@H](C)CO)S(=O)(=O)c2ccc(C#Cc3cccc(F)c3)cc2O[C@H]1CN(C)S(=O)(=O)c1cn(C)cn1 4.67%, CC(C)(C)N1CC(c2nc3ccccc3n2Cc2ccc(F)cc2)CC1=O (stereo not drawn) -4.96%, CC1CC2C3CCC4=CC(=O)C=C[C@]4(C)[C@@]3(F)[C@@H](O)C[C@]2(C)[C@@]1(O)C(=O)CO (stereo partly drawn) 0.08%, CN(Cc1nc(-c2cnccn2)no1)Cc1n[nH]c2c1CCCCC2 -2.14%, COc1cccc(N2CCN(CC(=O)Nc3ccnn3C3CCCC3)CC2)c1 5.07%, Cn1sc(=O)c2cc(S(=O)(=O)NC3CC3)ccc21 -1.88%, O=C(Nc1ccc(F)c(Cl)c1)C1CCN(S(=O)(=O)c2cccnc2)CC1 -4.36%, COc1ccccc1NC(=O)c1cc(N2C(=O)C3C4CCC(C4)C3C2=O)ccc1Cl (stereo not drawn) -4.24%, CCc1cc(=O)oc2c(C)c(OCC(=O)N3CC[C@@]4(O)CCCC[C@H]4C3)ccc12 2.4%, O=C(COC(=O)c1cc([N+](=O)[O-])ccc1NCc1ccccc1)NC1CCCCC1 -4.56%, Cc1nn(CCOc2ccc(Br)cc2)c(C)c1[N+](=O)[O-] 3.89%, Cc1ccc(C(=O)NC(C)C(c2cccs2)N2CCOCC2)cc1C (stereo not drawn) -7%, C=CCC1(CC=C)CCCN1C(=O)c1cc(COc2ccc(-n3cncn3)cc2)on1 3.62%, Cc1ccc(-n2c(C)cc(/C=C(\C#N)C(=O)NCC3CCCO3)c2C)cc1 (stereo not drawn) -8.1%, COc1ccc(-c2ccc3nnc(SCC(=O)Nc4ccc(NC(C)=O)cc4)n3n2)cc1 -7.04%, CCOc1cc(-c2noc(CCC(=O)N3CCOCC3)n2)ccc1OC -5.84%, COC(=O)Cn1c(=NC(=O)CSCC(=O)Nc2cc(C)on2)sc2ccccc21 3.13%, CCOC(=O)c1ccc(NC(=O)c2c(N)n(C)c(=O)[nH]c2=O)cc1 2.83%, COC(=O)c1ccccc1N=Nc1c(C)[nH][nH]c1=O 3.84%, O=C(CSc1nc2ncccc2[nH]1)Nc1ccc2c(c1)OCCO2 -0.69%
